# The campaign covered roughly 2,400 compounds. About 220 (9.2%) were called active. This is one part of a sample in which actives are shown more often than they occur.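 The calls were made as follows: active = signal change above the mean of dofetilide-free buffer controls plus 3 SD, so a positive margin; inactive = the rest.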
# Test: thallium signal changes without hERG – cell-based, CHO-K1 parental line, FluxOR thallium flux, counter-screen for hERG block protection project, confirmation (AID 1839);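 also: compounds applied alone with no dofetilide to cells lacking hERG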
# Conditions: CHO-K1 parental cells, FluxOR thallium flux fluorescence; at 10 µM
row,Compound,"signal change vs control minus 3*SD hit threshold (margin above threshold, higher = more increase)"
1,CCOC(=O)c1sc2ncnc(NCc3ccco3)c2c1C,1.7% (active)
2,O=C(NC(=S)Nc1ccccc1N1CCCC1)c1ccco1,-20.8% (inactive)
3,Cc1ccc(Cc2c[nH]c(=S)s2)cc1,-4.6% (inactive)
4,CC12CCC(C(=O)OC3CCCCC3)(OC1=O)C2(C)C (stereo not given),-36.3% (inactive)
5,CCn1c(SC(C)C(=O)O)nc2sc3c(c2c1=O)CCC3 (stereo not given),-5.9% (inactive)
6,COc1ccc(-c2csc(NC(=S)NC(=O)c3cccs3)n2)cc1OC,-41.1% (inactive)
7,Oc1c(Br)cc(Br)cc1C=Nc1cccc2ncccc12,-0.4% (inactive)
8,CC1Cc2ccccc2N1C(=S)NC(=O)c1ccco1 (stereo not given),-28.6% (inactive)
9,O=C(N/N=C/C(Cl)=C/c1ccc([N+](=O)[O-])cc1)C(=O)Nc1ccc(C(=O)O)cc1,-32.7% (inactive)
10,Cc1[nH]c(=S)sc1Cc1ccc(Cl)c(Cl)c1,-29.6% (inactive)
11,O=C1NC(=O)C2(COC(c3cccc([N+](=O)[O-])c3)OC2)S1 (stereo not given),-28.4% (inactive)
12,Cc1ccc2[nH]c3c(c2c1)CNCC3,-32% (inactive)
13,Cc1cc(-c2csc3nc[nH]c(=S)c23)cc(C)c1C,-3.4% (inactive)
14,Oc1ccc(Cl)cc1C1=NNC(c2cccs2)C1 (stereo not given),-19.1% (inactive)
15,O=C(COc1coc(CN2CCc3ccccc3C2)cc1=O)Nc1cccc(Cl)c1,-31.3% (inactive)
16,COc1ccc(C(=O)CC(=O)C(=O)Nc2ccccc2)cc1,-20.3% (inactive)
17,S=c1[nH]nc(Nc2ccc(Cl)cc2)s1,-36.9% (inactive)
18,COc1cc(/C=C2/SC(=S)N(CC(=O)O)C2=O)ccc1OCC(=O)Nc1ccc(C)c(C)c1,-34.3% (inactive)
19,Cc1ccc(C(=O)NC(C)c2ccc(C)c(C)c2)s1 (stereo not given),-19% (inactive)
20,COCc1cc(C)nc(OCC(=O)N/N=C/c2ccc(-c3cc([N+](=O)[O-])ccc3Cl)o2)c1C#N,-29.8% (inactive)
21,CCn1c(O)c(N=NC2=NC(=O)CS2)c2ccccc21,-27% (inactive)
22,O=C1NC(=S)SC1=C1CCCCCC1,26% (active)
23,O=[N+]([O-])c1ccc(Nc2ccc(Cl)cc2)nc1,-22% (inactive)
24,O=C(O)c1cc(NN=C2c3ccccc3-c3ccccc32)ccc1Cl,3.2% (active)

row,Compound,"signal change vs control minus 3*SD hit threshold (margin above threshold, higher = more increase)"
1,C/C(O)=C/c1nc2ccccc2[nH]c1=O,-30.7% (inactive)
2,Cc1nn(-c2ccc(Cl)cc2)c2sc(C(=O)c3c(N)n(C)c(=O)n(C)c3=O)cc12,-34.5% (inactive)
3,Cc1cccnc1NC(=O)c1csnn1,-24.6% (inactive)
4,Cc1[nH]n2c(=O)cc(C(C)(C)C)nc2c1-c1ccccc1,-21.1% (inactive)
5,Cc1ccc(S(=O)(=O)N(C)C)cc1NC(=S)NC(C)CCCC(C)C (stereo not given),-30.7% (inactive)
6,CC(C1CC2CCC1C2)n1c(-c2cccs2)n[nH]c1=S (stereo not given),-18.6% (inactive)
7,O=C(COc1cccc(-n2cnnn2)c1)Nc1ccc([N+](=O)[O-])cc1,-25.2% (inactive)
8,CCOc1ccc(S(=O)(=O)Nc2nc3ccccc3nc2-n2ccc(=NC(=O)c3cccs3)cc2)cc1,-31.9% (inactive)
9,Cc1nn(-c2ccccc2)c(C)c1S(=O)(=O)O,-23.2% (inactive)
10,COc1ccccc1C(=O)Nc1ccc(C(=O)N2CCCC2)cc1,-13% (inactive)
11,O=C(Nc1ccc(-c2csc(Nc3cccc(C(F)(F)F)c3)n2)cc1)c1ccccc1,-35.7% (inactive)
12,CCC1CCCCN1C(=S)NC(=O)c1cccc([N+](=O)[O-])c1 (stereo not given),-12.4% (inactive)
13,O=C(NC(=S)Nc1ccc(N2CCCCC2)cc1)c1ccco1,9.4% (active)
14,Cc1ccc(-c2csc(=S)[nH]2)cc1,59.2% (active)
15,O=C(NC(=S)Nc1cccc([N+](=O)[O-])c1)c1ccco1,-40.6% (inactive)
16,O=C(NC(=S)Nc1ccccc1)c1ccc(Br)o1,-17.9% (inactive)
17,CCC1CCCCN1C(=S)NC(=O)c1ccc([N+](=O)[O-])cc1 (stereo not given),-2.3% (inactive)
18,COc1cccc(-c2nnc(Nc3nc4c(F)cccc4s3)o2)c1,-7.5% (inactive)
19,CCOC(=O)NC(=S)Nc1ccc(C(C)(C)C)cc1,-14.3% (inactive)
20,CCCN1C(=O)/C(=C/c2ccc3c(c2)OCO3)NC1=S,-21.2% (inactive)
21,Nc1nonc1-n1nnc(C(=O)N/N=C/c2ccccn2)c1-c1ccccc1,-22.7% (inactive)
22,C=CCNC(=O)c1ccccc1NC(=O)COc1ccc(OC)cc1,-31.9% (inactive)
23,C=CCc1cc(Cl)ccc1OCCOCCN(C)C,-30% (inactive)
24,CCC1(c2ccc(Cl)cc2)NC(=S)N(c2ccc(C)c(C)c2)N1 (stereo not given),40.7% (active)

row,Compound,"signal change vs control minus 3*SD hit threshold (margin above threshold, higher = more increase)"
1,O=C(NC(=S)Nc1nc(-c2ccc([N+](=O)[O-])cc2)cs1)c1ccco1,1% (active)
2,COc1cccc2sc(Nc3nnc(-c4ccccc4Cl)o3)nc12,-16% (inactive)
3,Cc1cccc(NC(=S)NC(=O)c2ccc(Br)o2)c1,9.1% (active)
4,CCc1cc(=O)[nH]c(SCc2ccc(C)cc2)n1,-28.5% (inactive)
5,O=c1c(O)c(-c2ccc3c(c2)OCO3)oc2ccccc12,-10.8% (inactive)
6,O=C(NC(=S)Nc1nc2c(s1)CCCC2)c1ccc(C(=O)c2ccccc2)cc1,-36.7% (inactive)
7,CC1=[N+]([O-])C(C)(C)C(c2ccc(Br)cc2)=[N+]1[O-],-17% (inactive)
8,CCOc1ccc(C(=O)NC(=S)N(Cc2ccccc2)Cc2ccccc2)cc1,-15.4% (inactive)
9,O=C1NCCN1Cc1ccccc1F,-30.6% (inactive)
10,COc1ccc(OC)c(S(=O)(=O)NCc2cn3cccc(C)c3n2)c1,-37.6% (inactive)
11,Cc1nn(-c2ccccc2)c(Cl)c1/C=C1\SC(=S)NC1=O,26.5% (active)
12,O=C(COc1ccc(Cl)cc1)NNC(=O)C(=O)NC1CCCCC1,-26.3% (inactive)
13,CC(=O)Oc1c(-c2ccco2)oc2ccccc2c1=O,-12.5% (inactive)
14,CC(C)COc1ccc(-c2nn(-c3ccccc3)cc2C(=O)Nc2nccs2)cc1,-25.4% (inactive)
15,Cc1c(Cl)cccc1NC(=S)N=Nc1c(O)n(CN2CCOCC2)c2ccccc12,-31.2% (inactive)
16,Cc1onc(-c2ccccc2)c1C(=O)NC(=S)Nc1sc2c(c1C#N)CCC(C)C2 (stereo not given),-18.7% (inactive)
17,O=C(NC(=S)Nc1ccc(C(F)(F)F)cc1)c1csnn1,48.4% (active)
18,COc1cccc(OCC(=O)NNC(=O)C(=O)Nc2ccc(OC)cc2OC)c1,-21.1% (inactive)
19,COc1ccc(/C=N/NC(=O)c2ccncc2)cc1CN1CCCc2ccccc21,-40.9% (inactive)
20,COc1ccccc1N=Nc1ccc(O)c2ncccc12,-39% (inactive)
21,COc1cc(NC(=O)CSc2ncnc3sc4c(c23)CCC(C)C4)c(C(=O)O)cc1OC (stereo not given),29.8% (active)
22,Cc1ccc(NC(=O)C(=O)NNC(=O)c2cccs2)cc1,27.4% (active)
23,CCn1c(=S)[nH]c2c(c1=O)C(C)(C)Cc1ccccc1-2,-6.7% (inactive)
24,CCc1ccc(NC(=O)C(=O)NNC(=O)c2cccc(OC)c2)cc1,41.3% (active)

row,Compound,"signal change vs control minus 3*SD hit threshold (margin above threshold, higher = more increase)"
1,COc1ccccc1NC(=S)NC(=O)c1ccc(-c2ccc(Cl)cc2)o1,-22.6% (inactive)
2,COc1ccc(C(=O)NC(=S)N(Cc2ccccc2)Cc2ccccc2)cc1,7.4% (active)
3,Cc1ccc(C(=O)N/N=C(/CC(=O)c2cccs2)C(F)(F)F)cc1,-22.1% (inactive)
4,Cc1ccc2c(c1)c1nnc(SCC(=O)Nc3ccc(N(C)C)cc3)nc1n2CC(=O)O,-28.5% (inactive)
5,Cc1sc2nc(C(C)C)nc(SCC(=O)NCc3ccco3)c2c1C,-12.6% (inactive)
6,CC(C)(C)NC(=O)C(=O)NNC(=O)c1ccc(C(C)(C)C)cc1,1.9% (active)
7,COC(=O)c1c(NC(=O)CN2CCOCC2)sc2c1CCC(C)C2 (stereo not given),-31.2% (inactive)
8,CCOC(=O)Cc1csc(NC(=S)NC(=O)c2ccc(Cl)cc2)n1,-26.4% (inactive)
9,COc1cccc(C(=O)NNC(=O)C(=O)Nc2cccc3ccccc23)c1,11.1% (active)
10,COc1cc(OC)cc(C(=O)NNC(=O)C(=O)Nc2cc(OC)c(Cl)cc2OC)c1,23.8% (active)
11,CC1CCN(C(=S)NC(=O)c2ccc(C(C)(C)C)cc2)CC1,-18% (inactive)
12,Cc1[nH]n(-c2cccc3ccccc23)c(=O)c1/C=N/c1sc2c(c1C#N)CCC2,-19.1% (inactive)
13,COc1ccc(C(=O)CC(=O)C(=O)Nc2ccc(C)cc2Cl)cc1,-13.5% (inactive)
14,CSc1nc(=S)cc(C)[nH]1,-16.8% (inactive)
15,c1ccc(SSc2ccccn2)nc1,-36.9% (inactive)
16,CC(C)(C)Cc1nnc(NC(=O)c2ccco2)s1,-32.3% (inactive)
17,CCC(C)c1ccccc1NC(=S)NC(=O)c1ccco1 (stereo not given),40% (active)
18,CC1Cc2ccccc2N1C(=S)NC(=O)c1ccc(Cl)cc1Cl (stereo not given),23.8% (active)
19,N#Cc1ccc(-c2nc3cc(Cl)ccc3c(=O)n2O)cc1,-29.9% (inactive)
20,Cc1csc2c(N3CCCCC3)ncnc12,-19.8% (inactive)
21,O=C1Nc2ccc(Br)cc2C1Cc1ccccc1F (stereo not given),-42.3% (inactive)
22,O=C(NC(=S)N1CCc2ccccc21)c1ccccc1,-2.8% (inactive)
23,CC1=CCC[C@@H]2[C@@](C)(CC/C(C)=C/C(=O)O)[C@H](C)CC[C@@]12C,7.9% (active)
